According to PubChem BioAssay (EPA / NIEHS):
Results filed as inconclusive are left out. Calls of active or inactive are those of the source. The calls were made as follows, unless noted: active = hit-call score of the fitted dose curve at least 0.9, where 1 is the maximum; inactive = score below 0.9.

Tests used:
[1] = biological target: Retinoic acid receptor RXR-alpha (Homo sapiens) (UniProt P19793); test: ATG_RXRa_TRANS: Attagene TRANS-FACTORIAL HepG2 Assay for human Retinoid X Receptor alpha (RXRa) (AID 2283012; active = hit-call score of the fitted dose curve at least 0.9, where 1 is the maximum)
Chain of Retinoic acid receptor RXR-alpha (Homo sapiens) (P19793 whole entry, looked up, the tested form may be a part): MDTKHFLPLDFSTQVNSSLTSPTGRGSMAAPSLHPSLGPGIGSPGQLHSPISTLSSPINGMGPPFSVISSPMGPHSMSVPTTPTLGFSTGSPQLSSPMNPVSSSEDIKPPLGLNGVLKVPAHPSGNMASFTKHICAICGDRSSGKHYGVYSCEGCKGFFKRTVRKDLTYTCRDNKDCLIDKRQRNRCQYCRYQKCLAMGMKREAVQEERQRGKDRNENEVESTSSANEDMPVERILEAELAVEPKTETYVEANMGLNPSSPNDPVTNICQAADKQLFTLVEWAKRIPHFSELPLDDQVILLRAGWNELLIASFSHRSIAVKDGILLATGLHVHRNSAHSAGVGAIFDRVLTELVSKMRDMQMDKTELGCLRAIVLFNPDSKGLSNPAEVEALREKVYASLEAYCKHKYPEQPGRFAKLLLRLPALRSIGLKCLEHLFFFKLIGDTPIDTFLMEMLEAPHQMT
Outline: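 Transient transfection of human HepG2 with multiple GAL4-UAS reporter constructs; 24 h compound exposure; total RNA isolated, reverse-transcribed, PCR-amplified, 6-FAM labelled, HpaI-cut, resolved by capillary electrophoresis. Positive-direction fit versus DMSO.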

[2] = biological target: human Retinoid X Receptor beta (RXRb), RXRB (gene 6257) (UniProt P28702); test: ATG_RXRb_TRANS: Attagene TRANS-FACTORIAL HepG2 Assay for human Retinoid X Receptor beta (RXRb) (AID 2283013; active = hit-call score of the fitted dose curve at least 0.9, where 1 is the maximum)
Chain of human Retinoid X Receptor beta (RXRb), RXRB (gene 6257) (P28702 whole entry, looked up, the tested form may be a part): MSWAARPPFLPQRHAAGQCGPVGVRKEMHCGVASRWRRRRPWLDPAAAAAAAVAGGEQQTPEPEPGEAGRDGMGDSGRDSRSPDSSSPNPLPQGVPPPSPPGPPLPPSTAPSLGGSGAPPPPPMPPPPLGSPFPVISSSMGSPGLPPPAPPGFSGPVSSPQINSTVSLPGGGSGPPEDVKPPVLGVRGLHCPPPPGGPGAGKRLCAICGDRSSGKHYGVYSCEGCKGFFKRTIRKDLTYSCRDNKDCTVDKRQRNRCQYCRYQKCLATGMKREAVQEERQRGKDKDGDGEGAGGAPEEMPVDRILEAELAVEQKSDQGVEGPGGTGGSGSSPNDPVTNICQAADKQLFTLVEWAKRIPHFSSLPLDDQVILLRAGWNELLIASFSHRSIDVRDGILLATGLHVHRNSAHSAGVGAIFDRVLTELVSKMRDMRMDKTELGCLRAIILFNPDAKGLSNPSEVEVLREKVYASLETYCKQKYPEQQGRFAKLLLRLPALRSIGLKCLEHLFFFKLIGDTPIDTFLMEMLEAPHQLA
Outline: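 Transfect HepG2 with GAL4-UAS multi-reporter constructs (chimeric NR-Gal4, TRANS format); dose compound 24 h; isolate RNA, RT-PCR, FAM primer extension, HpaI digest; quantify by capillary electrophoresis; positive direction vs DMSO.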

[3] = read-out: E-selectin (Homo sapiens) (UniProt P16581); test: BSK_3C_Eselectin: BioMAP Diversity Plus: 3C Assay for Eselectin Biomarker Activity (AID 2283015); conditions: primary human endothelial cells (HUVEC); actives raise or lower the signal;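 also: cell surface E-selectin protein quantified by ELISA 24 h after dosing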
Outline: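 E-selectin ELISA readout, fitted bidirectionally relative to DMSO, taken 24 h post-dosing in HUVEC cultures of the 3C system. Overt cytotoxicity tracked with sulforhodamine B staining of parallel wells.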

[4] = read-out: Interleukin-1 alpha (IL1a), IL1A (gene 3552); test: BSK_BE3C_IL1a: BioMAP Diversity Plus: BE3C Assay for Interleukin-1 alpha (IL1a) Biomarker Activity (AID 2283016); conditions: primary human bronchial epithelial cells; actives raise or lower the signal
Outline: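 BE3C primary human bronchial epithelium; cpd 24 h; IL-1a by ELISA; bidirectional fit vs DMSO; parallel SRB (0.1% SRB, 10% TCA fix, 560 nm) for cytotoxicity.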

[5] = read-out: Monocyte Chemoattractant Protein-1 (MCP1), CCL2 (gene 6347); test: BSK_3C_MCP1: BioMAP Diversity Plus: 3C Assay for Monocyte Chemoattractant Protein-1 (MCP1) Biomarker Activity (AID 2283017); conditions: primary human endothelial cells (HUVEC); actives raise or lower the signal
Outline: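 MCP-1 was measured by ELISA 24 h after dosing in primary HUVEC 3C cultures and fitted in both directions relative to DMSO; cytotoxicity was checked by SRB total-protein staining in parallel wells.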

[6] = read-out: Monocyte Chemoattractant Protein-1 (MCP1), CCL2 (gene 6347); test: BSK_4H_MCP1: BioMAP Diversity Plus: 4H Assay for Monocyte Chemoattractant Protein-1 (MCP1) Biomarker Activity (AID 2283018); conditions: primary human endothelial cells (HUVEC); actives raise or lower the signal
Outline: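 ELISA read-out of MCP-1 from human vascular endothelial primary cells taken at 24 hours after compound exposure. Activity was fitted in both directions relative to DMSO, which served as negative control.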

[7] = read-out: Human Leukocyte Antigen - DR isotype (HLADR), HLA-DRA (gene 3122); test: BSK_3C_HLADR: BioMAP Diversity Plus: 3C Assay for Human Leukocyte Antigen - DR isotype (HLADR) Biomarker Activity (AID 2283019); conditions: primary human endothelial cells (HUVEC); actives raise or lower the signal
Outline: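 Bidirectional fitting against DMSO was applied to the HLA-DR ELISA signal from human umbilical vein endothelial cells, 24 h post-dose. Cytotoxicity came from parallel SRB total-protein staining; 3C proliferation was counted by SRB at 48 h.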

[8] = read-out: Interleukin-8 (IL8), CXCL8 (gene 3576); test: BSK_3C_IL8: BioMAP Diversity Plus: 3C Assay for Interleukin-8 (IL8) Biomarker Activity (AID 2283020); conditions: primary human endothelial cells (HUVEC); actives raise or lower the signal
Outline: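 ELISA read-out of IL-8 from human umbilical vein endothelium, measured 24 h after chemical dosing. Activity is expressed relative to DMSO negative control, with both increases and decreases fitted.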

[9] = read-out: Monokine induced gamma interferon (MIG), CXCL9 (gene 4283); test: BSK_3C_MIG: BioMAP Diversity Plus: 3C Assay for Monokine induced gamma interferon (MIG) Biomarker Activity (AID 2283021); conditions: primary human endothelial cells (HUVEC); actives raise or lower the signal
Outline: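 Read-out is ELISA detection of MIG on human umbilical vein endothelial cells, taken 24 h after dosing. Gain or loss of signal was scored relative to DMSO controls using bidirectional curve fitting.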

[10] = BSK_3C_SRB: Viability Assessment in the BioMAP Diversity Plus: 3C Assay (AID 2283023); conditions: primary human endothelial cells (HUVEC);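 also: fitted both ways against DMSO so a hit may be signal rise or drop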
Outline: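 Cytotoxicity readout in parallel HUVEC 3C cultures: after 24 h compound exposure, cells fixed with 10% TCA, stained with 0.1% SRB and read at 560 nm. Gain or loss relative to DMSO fitted.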

[11] = read-out: Matrix Metallopeptidase 1 (MMP1), MMP1 (gene 4312); test: BSK_BE3C_MMP1: BioMAP Diversity Plus: BE3C Assay for Matrix Metallopeptidase 1 (MMP1) Biomarker Activity (AID 2283024); conditions: primary human bronchial epithelial cells; actives raise or lower the signal
Outline: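 Human bronchial epithelial cells (BE3C system) exposed to compound for 24 h; MMP1 then quantified by ELISA. Activity was fitted in both directions relative to DMSO.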

[12] = BSK_3C_Vis: BioMAP Diversity Plus: 3C Assay for Morphology Visualization (AID 2283025); conditions: primary human endothelial cells (HUVEC);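 also: fitted both ways so gain or loss versus DMSO counts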;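 as to AC50: light microscopy image of cell morphology used as background control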
Outline: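 Chemicals were added to primary human umbilical vein endothelium, cells were incubated 24 h, and morphology was then visualized by light microscopy. Gain or loss of signal was fitted bidirectionally relative to DMSO.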

[13] = read-out: Pselectin, SELP (gene 6403); test: BSK_4H_Pselectin: BioMAP Diversity Plus: 4H Assay for Pselectin Biomarker Activity (AID 2283026); conditions: primary human endothelial cells (HUVEC); actives raise or lower the signal
Outline: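 ELISA read-out of P-selectin on human umbilical vein endothelium after 24 h of dosing. Values derive from bidirectional fitting relative to DMSO. Parallel SRB protein staining flagged overt cytotoxicity.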

[14] = BSK_4H_SRB: Viability Assessment in the BioMAP Diversity Plus: 4H Assay (AID 2283027); conditions: primary human endothelial cells (HUVEC);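 also: cells exposed to compound for 24 h before staining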
Outline: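 Human umbilical vein endothelial cells were dosed with chemical and, after 24 h, fixed with 10% TCA, stained with 0.1% sulforhodamine B, and read at 560 nm to give total protein as a cytotoxicity measure. Bidirectional fitting relative to DMSO control.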

[15] = BSK_BE3C_SRB: Viability Assessment in the BioMAP Diversity Plus: BE3C Assay (AID 2283028); conditions: primary human bronchial epithelial cells
Outline: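 Cytotoxicity read-out: SRB (0.1%) staining of TCA-fixed (10%) human lung bronchial epithelial cells, absorbance 560 nm, 24 h post-dosing. Curves fitted both directions relative to DMSO.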

[16] = read-out: Thrombomodulin, THBD (gene 7056); test: BSK_3C_Thrombomodulin: BioMAP Diversity Plus: 3C Assay for Thrombomodulin Biomarker Activity (AID 2283029); conditions: primary human endothelial cells (HUVEC); actives raise or lower the signal
Outline: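 Read-out is ELISA of thrombomodulin on human umbilical vein endothelium 24 h after chemical dosing. Gain or loss of signal is scored relative to DMSO. Overt cytotoxicity is checked in parallel cultures by sulforhodamine B staining.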

[17] = read-out: Urokinase-type plasminogen activator receptor (uPAR), PLAUR (gene 5329); test: BSK_4H_uPAR: BioMAP Diversity Plus: 4H Assay for Urokinase-type plasminogen activator receptor (uPAR) Biomarker Activity (AID 2283030); conditions: primary human endothelial cells (HUVEC); actives raise or lower the signal
Outline: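 uPAR level read by ELISA on HUVEC cultures (BioMAP 4H) 24 h post-dosing, analyzed for gain or loss relative to DMSO. Parallel SRB staining assessed overt cytotoxicity.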

[18] = read-out: Vascular endothelial growth factor receptor 2 (Homo sapiens) (UniProt P35968); test: BSK_4H_VEGFRII: BioMAP Diversity Plus: 4H Assay for Vascular endothelial growth factor receptor 2 (VEGFR2) Biomarker Activity (AID 2283031); conditions: primary human endothelial cells (HUVEC); actives raise or lower the signal
Outline: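 Measured by ELISA after 24 h of compound treatment: VEGFR2 on primary human umbilical vein endothelial cells, fitted in both directions relative to DMSO. Parallel cultures received SRB staining (560 nm) for overt cytotoxicity.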

Measured: AC50

Chain of E-selectin (Homo sapiens) (P16581 whole entry, looked up): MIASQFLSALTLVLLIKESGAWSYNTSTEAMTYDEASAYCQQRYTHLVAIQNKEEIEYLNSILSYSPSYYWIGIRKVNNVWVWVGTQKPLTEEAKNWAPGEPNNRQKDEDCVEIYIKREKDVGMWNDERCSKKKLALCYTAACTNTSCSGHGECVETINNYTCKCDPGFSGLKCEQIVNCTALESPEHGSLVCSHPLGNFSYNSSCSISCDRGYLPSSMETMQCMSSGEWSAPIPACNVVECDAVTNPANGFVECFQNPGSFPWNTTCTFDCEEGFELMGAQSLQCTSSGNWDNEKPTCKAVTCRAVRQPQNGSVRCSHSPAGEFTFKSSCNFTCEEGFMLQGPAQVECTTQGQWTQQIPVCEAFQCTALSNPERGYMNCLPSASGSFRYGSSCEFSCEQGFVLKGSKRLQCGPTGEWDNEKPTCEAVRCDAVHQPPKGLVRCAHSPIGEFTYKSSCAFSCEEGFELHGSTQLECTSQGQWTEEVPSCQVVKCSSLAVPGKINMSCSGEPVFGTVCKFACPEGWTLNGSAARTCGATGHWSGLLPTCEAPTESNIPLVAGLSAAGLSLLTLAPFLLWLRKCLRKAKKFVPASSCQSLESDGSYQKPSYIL

CCCCOC(=O)[C@@H](C)Oc1ccc(Oc2ccc(C(F)(F)F)cn2)cc1
active: [12] 39 µM
inactive: all other assays above

S=C([S-])NCCNC(=S)[S-].[Mn+2]
active: [7] 29.7 µM | [12] 39 µM | [13] 27.8 µM
not listed: [2]
inactive: all other assays above

CCNc1nc(N)nc(Cl)n1
inactive: all assays above
